Reference: PubChem BioAssay (NCATS)
Records with an inconclusive call do not appear. The source made the active and inactive calls. Calls come from the whole dose curve; as a rule, active = well fitted cell-killing curve with a large enough effect; inconclusive = small, poorly fitted or top-dose-only effect; inactive = flat fitted curve, though single readings scatter.

experiment: qHTS of pediatric cancer cell lines to identify multiple opportunities for drug repurposing: Primary screen for U-2 OS cells (AID 1347096); settings: U-2 OS viability, CellTiter-Glo luminescence, 48 h; series mostly up to 46 µM; activity change, negative = cytotoxic: at the top concentration; note: nearly all actives have a fitted effect of over 50% in size
Source text: Drug repurposing or repositioning has been offered as a strategy for drug development in oncology programs. This approach has special potential for childhood cancers and other rare or orphan diseases, where the expected return on new drug development has been a disincentive to pharmaceuticals.
In this project we exploit the poly-pharmacology of drugs to discover new indications via phenotypic screening of a panel of 19 well-characterized cell lines derived from solid tumors seen in children and adolescents. The goal is to identify approved drugs with previously unrecognized anticancer properties that has the potential to reveal new mechanisms and biological processes involved in carcinogenesis or drug resistance. We employed a titration-based paradigm (quantitative high-throughput screening or qHTS), where all compounds were tested at multiple concentrations for their effect on cell viability. Concentration-response curves (CRCs) were derived directly from the primary screen, and both potency and efficacy values were used to identify compounds with robust bioactivity profiles. We screened the NIH Chemical Genomics Center (NCGC) Pharmaceutical Collection (NPC) and Mechanism Interrogation Plate (MIPE) small molecule collections of approved and investigational compounds against these cell lines; and measured metabolically active cells after 48 hours of compound treatment as a proxy for cell viability.
Assay Submitter: Nathalia J. Martinez, National Center for Advancing Translational Sciences, National Institutes of Health, Rockville, MD, USA; email: natalia.martinez@nih.gov
[1] Shen, M et al. Quantitative high-throughput phenotypic screening of pediatric cancer cell lines identifies multiple opportunities for drug repurposing. Oncotarget 2017 Dec 19;9(4):4758-4772. PMID 29435139.
The cells were obtained from University of North Carolina (UNC), Pediatric Preclinical Testing Program (PPT), and Coriell Institute (CI).
qHTS cell viability assay:
Cells were assayed in growth media at a density of 500-1,000 cells/well. Five microliters of cells were dispensed into 1,536-well, white, solid-bottom, TC-treated plates (Greiner Bio One) using a multidrop dispenser and incubated at 37 degrees C, 5% CO2, under a humidified atmosphere for 5 hours. Twenty-three nanoliters of compounds and controls (neutral control DMSO or positive control bortezomib at final concentration of 2.3 µM) were subsequently transferred by Kalypsys pintool. For primary screens, the MIPE collection was tested at 11-point dilutions (final concentrations range from 0.78 nM to 46 µM) and the NPC collection at 8-point dilutions (final concentrations range from 0.59 nM to 46 µM). Compounds tested in follow-up screens were assayed at 11-point dilutions. Cells were incubated for 48 hours, followed by addition of 3 µL of CellTiter-Glo (Promega). After a 15 min incubation at room temperature, samples were analyzed for luminescence intensity using a ViewLux High-throughput CCD imager equipped with clear filters.
Potency is the fitted concentration of half-maximal effect.

Compound | activity change, negative = cytotoxic | Potency
CN(C)CCOC(c1ccc(Cl)cc1)c1ccccn1 (stereo not given) | -2.38% (inactive) | –
NS(=O)(=O)c1cc2c(cc1Cl)NC(CC1CCCC1)NS2(=O)=O (stereo not given) | 11.1% (inactive) | –
CCOC(=O)c1ccc(N)cc1 | -9.18% (inactive) | –
CO[C@]12C[C@@H](COC(=O)c3cncc(Br)c3)CN(C)[C@@H]1Cc1cn(C)c3cccc2c13 | 0.82% (inactive) | –
CC1(COc2ccc(CC3SC(=O)NC3=O)cc2)CCCCC1 (stereo not given) | 5.78% (inactive) | –
OC1C(O)C(O)C(O)C(O)C1O (stereo not given) | -3.4% (inactive) | –
CCCCC(CC)COC(=O)c1ccc(N(C)C)cc1 (stereo not given) | -5.23% (inactive) | –
N[C@H](C(=O)O)[C@@H](O)c1ccc(O)c(O)c1 | 12% (inactive) | –
CC(=O)Nc1ccc(OCC(O)CNC(C)C)cc1 (stereo not given) | 7.05% (inactive) | –
C=C[C@H]1CN2CC[C@H]1C[C@H]2[C@H](O)c1ccnc2ccc(OC)cc12 | -13% (inactive) | –
CN1CCN(c2cc3c(cc2F)c(=O)c(C(=O)O)cn3-c2ccc(F)cc2)CC1 | 4.99% (inactive) | –
CC(=O)O[C@]1(C(C)=O)CC[C@H]2[C@@H]3C=C(Cl)C4=CC(=O)CC[C@]4(C)[C@H]3CC[C@@]21C | -6.93% (inactive) | –
Nc1nc(-c2ccccc2)c(Br)c(=O)[nH]1 | -3.01% (inactive) | –
CCCCC(CC)COC(=O)/C=C/c1ccc(OC)cc1 (stereo not given) | 1.1% (inactive) | –
CC(C)(C)NC[C@H](O)COc1nsnc1N1CCOCC1 | 4.97% (inactive) | –
N#CCC(=O)NN | 7.66% (inactive) | –
C/C=C/c1ccc(O)c(OC)c1 | 11.6% (inactive) | –
C[C@@H](O)[C@H]1C(=O)N2C(C(=O)O)=C([C@H]3CCCO3)S[C@H]12 | 10.7% (inactive) | –
O=C1c2cccc3c2[C@H](CCC3)CN1[C@@H]1CN2CCC1CC2 | -4.73% (inactive) | –
CC[C@]12CCCN3CCc4c(n(c5ccccc45)C(=O)C1)[C@@H]32 | -11.9% (inactive) | –

Compound | activity change, negative = cytotoxic | Potency
CCOc1ccccc1OCCN[C@H](C)Cc1ccc(OC)c(S(N)(=O)=O)c1 | -1.5% (inactive) | –
Cc1cn([C@H]2C[C@H](F)[C@@H](CO)O2)c(=O)[nH]c1=O | 18.7% (inactive) | –
CC(=O)O[C@]1(C(C)=O)CC[C@H]2[C@@H]3C=C(C)C4=CC(=O)CC[C@]4(C)[C@H]3CC[C@@]21C | 10.1% (inactive) | –
CCO[C@@H]1O[C@H](C(COCc2ccccc2)OCc2ccccc2)[C@H](OCc2ccccc2)[C@H]1O (stereo not given in full) | -13.9% (inactive) | –
Cc1cc(CC(=O)O)c(C)n1-c1ccc(Cl)cc1 | 13.7% (inactive) | –
CCN(CC)CCNC(=O)COc1ccc(OC)cc1 | -5.4% (inactive) | –
Nc1nc(Cl)nc2c1ncn2[C@@H]1O[C@H](CO)[C@@H](O)[C@@H]1F | -12.3% (inactive) | –
CC(C)Cn1cnc2c1c(=O)n(C)c(=O)n2C | -0.428% (inactive) | –
CC(C(=O)O)c1cccc(Oc2ccccc2)c1 (stereo not given) | 8.85% (inactive) | –
C#C[C@]1(OC(C)=O)CC[C@H]2[C@@H]3CCC4=C/C(=N/O)CC[C@@H]4[C@H]3CC[C@@]21CC | -24.6% (inactive) | –
CC(=C(CCOC(=O)C(C)C)SSC(CCOC(=O)C(C)C)=C(C)N(C=O)Cc1cnc(C)nc1N)N(C=O)Cc1cnc(C)nc1N | 14.7% (inactive) | –
CC1=C(C(=O)O)N2C(=O)[C@@H](NC(=O)[C@H](N)c3ccccc3)[C@H]2SC1 | 3.88% (inactive) | –
OCc1ccccn1 | -2.73% (inactive) | –
CN(C)CCN1C(=O)c2ccccc2N(C)c2ccccc21 | -1.65% (inactive) | –
C[C@@]12C(=O)OC(=O)[C@]1(C)C1CCC2O1 | – | 3.35 µM (active)
COc1cc(C)nc(-n2nc(C)cc2OC)n1 | 14.5% (inactive) | –
CN1CCN(C2=Nc3ccccc3Sc3ccc(Cl)cc32)CC1 | -7.1% (inactive) | –
CCCCCCCCCCCCCCCC(=O)O | 12.7% (inactive) | –
CN1CCC(OC(c2ccccc2)c2ccccc2)CC1 | 0.797% (inactive) | –
CC1CCc2c(N3CCC(O)CC3)c(F)cc3c(=O)c(C(=O)O)cn1c23 (stereo not given) | -4.4% (inactive) | –
